Experimental data published in PubChem BioAssay (NCI).
Compounds without any hit were thinned out: in the full panel of roughly 83,000, 20% have a hit.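 Percent growth is the endpoint: 0 to 100 indicates growth inhibition (40 means 60% inhibition), 0 means no net growth, and negative values indicate cell death.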 Calls of active or inactive are those of the source. Rule for the calls: active = growth percent below 10; inactive = the rest.

Legend:
Assay in all cases: NCI-60 one-dose screen, 48 h (100 = growth as untreated, 0 = no growth, -100 = all killed)
Conditions in all cases: 10 µM unless noted
T-47D breast = test system: T-47D breast
BT-549 breast = test system: BT-549 breast
MDA-MB-435 melanoma = test system: MDA-MB-435 melanoma
SW-620 colon = test system: SW-620 colon
MCF7 breast = test system: MCF7 breast
HCT-116 colon = test system: HCT-116 colon
HCC-2998 colon = test system: HCC-2998 colon
KM12 colon = test system: KM12 colon

Measured: growth

COC(=O)/C=C1\S/C(=N\NC(=O)c2cc3ccc2/C=C\c2ccc(cc2)/C=C\3)N(c2ccccc2)C1=O
inactive: BT-549 breast 35.5% | MDA-MB-435 melanoma 89.6% | MCF7 breast 23.2%
active: T-47D breast -38.2% | SW-620 colon 7.39% | HCT-116 colon 4.05% | HCC-2998 colon 3.64% | KM12 colon 8.49%

C/C(=N\NC(=O)CSc1nc2ccccc2c(=O)n1CCc1ccc(S(N)(=O)=O)cc1)c1ccccn1
inactive: T-47D breast 28.4% | BT-549 breast 59.4% | MDA-MB-435 melanoma 33.4% | SW-620 colon 32.1% | MCF7 breast 34.5% | HCT-116 colon 24.5% | HCC-2998 colon 39.3% | KM12 colon 21.3%

O=C(CNCCN1CCOCC1)N1c2cccc3cccc(c23)N(C(=O)CNCCN2CCOCC2)C1c1cn(-c2ccccc2)nc1-c1cccc([N+](=O)[O-])c1
inactive: T-47D breast 77.6% | BT-549 breast 89.7% | MDA-MB-435 melanoma 80.1% | SW-620 colon 83.2% | MCF7 breast 36.9% | HCT-116 colon 50.7% | HCC-2998 colon 35.4% | KM12 colon 98.8%

Oc1ccc(C2c3ccccc3Oc3ccccc32)c2cccnc12
inactive: T-47D breast 31.1% | BT-549 breast 29.3% | MDA-MB-435 melanoma 27.3% | SW-620 colon 23.5% | MCF7 breast 17.4% | HCT-116 colon 20.1% | HCC-2998 colon 35.4%

COC(=O)C(CC=O)C(=O)C(=O)Nc1cccc(C(F)(F)F)c1 (configuration not stated)
inactive: T-47D breast 77.4% | BT-549 breast 101% | MDA-MB-435 melanoma 107% | SW-620 colon 95.6% | MCF7 breast 104% | HCT-116 colon 90.1% | HCC-2998 colon 97% | KM12 colon 100%

CCN1C(=O)/C(=C/C(=O)OC)S/C1=N\NC(=O)c1cc2ccc1/C=C\c1ccc(cc1)/C=C\2
inactive: T-47D breast 94.2% | BT-549 breast 92.3% | MDA-MB-435 melanoma 99.3% | MCF7 breast 43.7% | HCT-116 colon 49.5% | HCC-2998 colon 105% | KM12 colon 85%
active: SW-620 colon 8.79%

O=S(=O)(NCCCNc1nccc(-c2c(-c3cccc(F)c3)nc3sccn23)n1)c1cccc2ccccc12
inactive: T-47D breast 18.4% | BT-549 breast 65% | MDA-MB-435 melanoma 22.6% | SW-620 colon 42.1% | MCF7 breast 37.4% | HCT-116 colon 32.4% | HCC-2998 colon 16.3% | KM12 colon 26%

COc1cccc(-c2ccc3c(c2)NC(=O)/C3=C\c2ccc[nH]2)c1
inactive: T-47D breast 13.6% | BT-549 breast 36.6% | SW-620 colon 25.1% | MCF7 breast 11.3% | HCT-116 colon 23.5% | HCC-2998 colon 25.4%
active: MDA-MB-435 melanoma 8.7% | KM12 colon 9.35%

N#Cc1c(-c2cccc([N+](=O)[O-])c2)nc(SCC(=O)c2ccc(Cl)cc2)[nH]c1=O
inactive: T-47D breast 105% | BT-549 breast 99.7% | MDA-MB-435 melanoma 100% | SW-620 colon 98.4% | MCF7 breast 105% | HCT-116 colon 105% | HCC-2998 colon 106% | KM12 colon 99.4%

NS(=O)(=O)c1ccc(CCN2C(=O)C=CC2=O)cc1
inactive: T-47D breast 99.5% | BT-549 breast 111% | MDA-MB-435 melanoma 108% | SW-620 colon 106% | MCF7 breast 94.4% | HCT-116 colon 99.7% | HCC-2998 colon 95.2% | KM12 colon 104%

C=C1C(=O)O[C@H]2[C@H]1CC/C(CNS(=O)(=O)c1cccc3ccccc13)=C\CC[C@@]1(C)O[C@@H]21
active: SW-620 colon -34.9% | HCT-116 colon -60.7%
inactive: T-47D breast 24.5% | BT-549 breast 37.2% | MDA-MB-435 melanoma 38.1% | MCF7 breast 16.2% | HCC-2998 colon 71.5% | KM12 colon 85%

N#CC1C(C#N)C2c3ccccc3C=CN2C1C(=O)c1ccc(Br)cc1 (configuration not stated)
inactive: T-47D breast 91.8% | BT-549 breast 103% | MDA-MB-435 melanoma 100% | SW-620 colon 99.2% | MCF7 breast 92.5% | HCT-116 colon 87.7% | HCC-2998 colon 112% | KM12 colon 99.2%

CCCCCN1C=C/C(=C\C(=O)N(C)c2ccccc2Br)c2ccccc21
inactive: T-47D breast 77.3% | BT-549 breast 116% | MDA-MB-435 melanoma 99.4% | SW-620 colon 97% | MCF7 breast 94.3% | HCT-116 colon 87.2% | HCC-2998 colon 102% | KM12 colon 98.4%

NC(=NCCCOc1ccc(F)cc1)Nc1ccc(I)cc1
inactive: T-47D breast 28.2% | BT-549 breast 74.8% | MDA-MB-435 melanoma 64.4% | SW-620 colon 67.1% | MCF7 breast 10% | HCT-116 colon 58.7% | HCC-2998 colon 29.2% | KM12 colon 87.8%

O=C(N/N=C/c1cc2ccccc2n2nnnc12)Nc1ccccc1
inactive: T-47D breast 108% | BT-549 breast 114% | MDA-MB-435 melanoma 102% | SW-620 colon 107% | MCF7 breast 92.3% | HCT-116 colon 113% | HCC-2998 colon 108% | KM12 colon 104%

CC(C)=CCC[C@](C)(O)[C@H]1CC[C@]2(C)[C@@H]1CC[C@@H]1[C@@]3(C)C/C(=C/c4ccccc4)C(=O)C(C)(C)[C@@H]3CC[C@]12C
inactive: T-47D breast 87.4% | BT-549 breast 100% | MDA-MB-435 melanoma 90.3% | SW-620 colon 80.4% | MCF7 breast 94.6% | HCT-116 colon 85.1% | HCC-2998 colon 98.8% | KM12 colon 90%
